MBD2 inh: inhibitors of MBD2 binding to methylated DNA, primary screen, biochemical, TR-FRET, DNA-binding domain, human; AID 686964, 2013; inhibition, % at 4.4 µM; Methyl-CpG-binding domain protein 2 (Homo sapiens), Q9UBB5; MBD2 binding to methylated oligonucleotide; actives 0.31% (n = 370,000); in the data active = inhibition above about 13%
Target sequence (Q9UBB5 whole entry, looked up, the tested form may be a part): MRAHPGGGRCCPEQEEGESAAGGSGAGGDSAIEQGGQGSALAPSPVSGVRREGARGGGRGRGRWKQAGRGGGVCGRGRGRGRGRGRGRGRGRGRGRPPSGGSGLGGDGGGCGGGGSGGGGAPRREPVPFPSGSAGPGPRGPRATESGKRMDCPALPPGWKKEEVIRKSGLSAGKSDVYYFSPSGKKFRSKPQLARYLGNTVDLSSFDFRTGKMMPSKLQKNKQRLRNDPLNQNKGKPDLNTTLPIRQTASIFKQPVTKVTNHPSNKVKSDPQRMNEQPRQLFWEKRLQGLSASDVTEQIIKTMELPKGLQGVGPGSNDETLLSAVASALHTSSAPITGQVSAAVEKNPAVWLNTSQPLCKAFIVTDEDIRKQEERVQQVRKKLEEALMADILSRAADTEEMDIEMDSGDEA
UHRF1 MBD2 ctr: UHRF1 methylated DNA binding inhibitors, primary screen, counter-screen for MBD2 inhibitor project, biochemical, TR-FRET, human UHRF1, single concentration. inhibition, % at 4.4 µM. actives 0.75% (n = 370,000). UHRF1 binding to methylated oligo; in the data active = inhibition above about 21%;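 also: UHRF1 SRA domain binding a hemimethylated CpG hairpin DNA probe; 0% = median of test compound wells and 100% = reference inhibitor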
LEDGF integ inh: blockers of LEDGF/p75-dependent integrase strand transfer – biochemical, TR-FRET, high throughput, primary screen. TR-FRET IN-LEDGF/p75 DNA integration, Eu/Cy5. inhibition, % at 3.7 µM. actives 0.64% (n = 370,000);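 active = inhibition above the screen-wide mean plus 3 SD, cut at about 13% in these data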;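 also: signal is the Cy5 over europium emission ratio at 671 and 618 nm; 0% = plate median of compound wells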
PRMT1 inh: PRMT1 methyltransferase inhibitors, primary screen, biochemical, fluorescence polarization. Protein arginine N-methyltransferase 1 (Homo sapiens), Q99873. inhibition, % at 2.79 µM. recombinant PRMT1, activity-based probe fluorescence polarization. actives 1.3% (n = 370,000). AID 652257, 2013;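 active = inhibition above about 21% made by adding two undisclosed values, limit read from the data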
* marks the source's active call; other numbers are inactive results. This is a sample that favours compounds with a hit; in the whole collection about 2.5% have one here.

SMILES	MBD2 inh	UHRF1 MBD2 ctr	LEDGF integ inh	PRMT1 inh
O=C(COC(=O)c1ccccc1F)Nc1cccnc1Cl	-4	25*	1	-1
COC(=O)C1=C(C)Nc2ccc(C)cc2S1	-2	1	-3	24*
Oc1ccc(N=Nc2cccc(Cl)c2)cc1C=Nc1ccc(N2CCOCC2)cc1	3	2	13	4
CC(=O)N1CC=CC1(C)C(=O)O (stereo not given)	-2	31*	-1	2
CCCCN(C=O)c1c(CC)nc2ccc(C(=O)NCCOc3ccc(OC)cc3)cn12	1	-1	-1	-2
COc1cccc(-c2ccc3c(c2)O[C@@H](CN(C)C(=O)C2CCOCC2)[C@H](C)CN([C@H](C)CO)S3(=O)=O)c1	6	22*	-4	-1
Cc1ccc(OCC(=O)Nc2ccc(S(=O)(=O)N3CCN(C)CC3)cc2)cc1	3	46*	-1	0
COc1ccc(C(=O)N(C)[C@H]2C[C@H]3c4[nH]c5cccc(-c6ccccc6)c5c4CCN3C[C@H]2[C@H](C)O)cc1	-3	-1	-2	5
CC(C)(C=O)C1=CC(=O)c2ccccc2C1=O	-7	6	13	52*
CCC(C)(C)NC(=O)C(c1ccc(OC)cc1)N(C(=O)CCC(=O)Nc1cc(C)on1)C(C)(C)C (stereo not given)	5	1	0	5
CN1CCN(S(=O)(=O)c2cc(C(F)(F)F)ccc2Cl)CC1	1	31*	-2	0
O=C(O)c1ccc(NC(=O)c2ccc3c(c2)C(=O)N(c2ccccc2)C3=O)cc1	4	2	0	2
Cc1cc(C)c(NC(=O)CN(C)C(=O)CCC(=O)c2ccc(C)s2)c(C)c1	1	0	-1	4
CCCn1nnc(NC(=O)/C=C/c2ccco2)n1	-2	-2	6	1
COc1ccc(Cc2nnc(SCC(=O)c3ccc4c(c3)OCO4)o2)cc1	1	-1	3	0
CC(C)NC(=O)N(C)C[C@H]1Oc2c(NC(=O)c3ccc(-c4nccs4)cc3)cccc2C(=O)N([C@@H](C)CO)C[C@H]1C	9	3	4	-1
Nc1ncnc(Sc2ccccc2)c1[N+](=O)[O-]	2	0	-5	12
CC1(c2ccc(Cl)cc2Cl)NC(=O)N(CC(=O)NCCC2=CCCCC2)C1=O (stereo not given)	-1	2	-8	4
COCCCC1CCN(C(=O)C2CCC(=O)N(CCc3ccccc3)C2)CC1 (stereo not given)	1	0	-3	4
CC(=O)Nc1ccc(S(=O)(=O)Nc2nc3ccccc3nc2Nc2ccc(N)cc2)cc1	5	4	0	23*
CCCCCc1ccc(NC(=O)O[C@@H]2CC[C@@]34CCCN3C(=O)CCC[C@H]4C2)cc1	-1	1	-5	3
CN1[C@@H](Cc2ccccc2)COc2cccc(F)c2S1(=O)=O	-8	-3	-1	1
CC(=O)c1ccc2c(c1)N(Cc1ccccc1)C(=O)C(C)S2 (stereo not given)	3	-1	0	0
CCOc1cc(C2NC(=S)NC(C)=C2C(=O)Nc2ccccc2)ccc1O (stereo not given)	5	3	-1	22*
Cc1ccccc1C(=O)N(Cc1ccccn1)CC1CCCO1 (stereo not given)	0	-1	-2	1
SMILES	MBD2 inh	UHRF1 MBD2 ctr	LEDGF integ inh	PRMT1 inh
COc1ccccc1NS(=O)(=O)c1cccc(C(=O)N2CCCC2)c1	1	43*	-8	1
O=C(CSc1cccc[n+]1[O-])Nc1cc2c(cc1Cl)C(=O)c1ccccc1C2=O	3	3	-2	23*
O=C(CN1C(=O)c2cccc3cccc(c23)C1=O)N1CCN(Cc2ccc3c(c2)OCO3)CC1	-2	-8	-4	1
CCOC(=O)C1=C(C)N=c2s/c(=C\c3cccn3C)c(=O)n2C1c1cccc(OC)c1OC (stereo not given)	-2	0	-1	0
CN(CC(=O)Nc1ccccc1Br)C(=O)c1cccn1C	-2	-2	4	-3
CCc1ccc(C(=O)Nc2cc(C)on2)o1	1	-2	1	-3
COc1ccccc1-c1nnc(SCC(=O)NCc2c(C)c(Cl)cc(C(C)C)c2O)o1	0	43*	-1	2
Cc1c(NS(=O)(=O)c2ccc(F)cc2)c(=O)n(-c2ccccc2)n1C	-2	25*	2	-1
Cc1cc(C(=O)Nc2ccc(OCc3ccccc3)cc2)c(C)o1	3	4	-6	5
COc1cc(NC(=O)c2noc3c2CCC3)c(OC)cc1Cl	0	28*	7	13
COc1ccccc1/C=C/C=N/n1c(-c2ccc(C)cc2)n[nH]c1=S	4	5	5	22*
Cc1cc(NC(=O)C2CC2)ncc1NC(=O)c1ccccn1	2	22*	-2	2
COc1cc(/C=C2\SC(c3ccc(C)cc3)=NC2=O)ccc1O	-2	-2	5	29*
O=C(O)CCN(Cc1ccccc1)S(=O)(=O)c1ccccc1Cl	7	22*	1	-1
C/C(=C/C(=O)O)C(=O)Nc1cccc(C(F)(F)F)c1	-1	1	-1	2
O=C(NCCCNc1ccc(C(F)(F)F)cc1[N+](=O)[O-])c1cc(F)c(F)cc1Cl	6	-1	1	1
COc1cc2nc(Nc3ccc(C)c(Cl)c3)nc(N)c2cc1OC	-5	1	4	-2
COc1cccc(C2c3c(oc4ccccc4c3=O)C(=O)N2CCCN2CCOCC2)c1OC (stereo not given)	-5	50*	4	5
O=C1OC(c2cccs2)Sc2ccccc21 (stereo not given)	-4	1	-5	25*
COCCNC(=O)C1CCC(=O)N(c2ccc(OC)cc2)C1c1ccc(OC)c(OC)c1 (stereo not given)	8	23*	5	-1
COc1ccc2cc3[n+](cc2c1O)CCc1cc2c(cc1-3)OCO2	-1	7	27*	11
CSCC[C@H](NC(=O)N1CCn2c1nc1ccccc12)C(=O)NCc1ccco1	-1	-2	0	-4
CC(=O)Oc1ccc2c(C)cc(=O)oc2c1	0	5	1	-1
O=C(NCC(c1ccccc1)c1ccccc1)[C@H](Cc1ccccc1)NC1(C(=O)NC2CCCCC2)CCOCC1	-3	3	3	-1
Cc1ccc(S(=O)(=O)N2C[C@]3(O)C[C@@H]4C(=O)N(c5ccccc5)C(=O)[C@@H]4C[C@]3(OC(=O)NCc3ccccc3)C2)cc1	9	23*	1	1
COC(=O)C(CC(=O)c1ccc(Br)cc1)n1cccn1 (stereo not given)	-3	0	0	22*
COc1ccc(N2C(=O)C3CC(C)=C(C)CC3C2=O)c(OC)c1 (stereo not given)	6	1	2	3
Cc1ccccc1C(=O)N1CCC(C(=O)OCc2nc(N)nc(Nc3ccccc3)n2)CC1	0	1	1	-1
O=C1C(=Cc2cn(-c3ccccc3)nc2-c2ccc(OCc3ccccc3F)cc2)SC(=S)N1CCS(=O)(=O)O	3	58*	1	18

Screening data as filed in PubChem.
